For some assays here: Results with a measured potency or affinity are listed apart. The source made the active and inactive calls. Unless noted, no rule for the calls is given here.
Legend:
[1] = antimalarial activity against Dd2 strain (AID 2302;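 active = growth inhibition above 50% at the single 2 µM test dose, taken to imply half-maximal potency below 2 µM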;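 also: 0% = DMSO untreated growth and 100% = chloroquine plus artemisinin killed control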); conditions: P. falciparum Dd2 in RBCs, LDH growth readout, 72 h; at 2 µM; active compounds read high
[2] = HepG2 cytotoxicity, primary screen, cytotoxicity control for P. falciparum antimalarial project, cell-based, ATP luminescence (AID 2303;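 active = inhibition above 50%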;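 also: 0% = DMSO wells and 100% = digitonin-killed cells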); conditions: HepG2 viability, 24-48 h, at 10 µM, active compounds read high
[3] = molecular target: L-lactate dehydrogenase (Plasmodium falciparum (isolate CDC / Honduras)) (UniProt Q27743); assay: PfLDH activity inhibition – cell lysate, 3D7 strain, counter-screen for P. falciparum growth inhibition project (AID 2304);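 also: 0% = vehicle and 100% = reference inhibitor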; conditions: P. falciparum 3D7 crude extract, LDH APAD/NBT absorbance; at 2 µM; active compounds read high
[4] = inhibition of 3D7 malaria parasite growth – strain 3D7 (AID 2306);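 also: 0% = DMSO wells and 100% = chloroquine plus artemisinin control wells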; conditions: P. falciparum 3D7 erythrocytic growth, LDH absorbance, 72 h; at 2 µM; active compounds read high
[5] = molecular target: Calcium-dependent protein kinase 1 (Plasmodium falciparum (isolate 3D7)) (UniProt P62344); assay: PfCDPK1 kinase inhibitors, biochemical, TCAMS library (AID 1159585; cut-off not given, nearly all actives have IC50 up to about 0.98 µM;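 also: inhibitors leave more ATP so luminescence rises with inhibition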); conditions: recombinant PfCDPK1, Kinase-Glo ATP depletion luminescence
[6] = molecular target: Plasmodium falciparum protein kinase 6 (PK6, PF3D7_1337100) (UniProt Q8IDW1); assay: PfPK6 kinase inhibitors, biochemical, TCAMS library (AID 1159586); conditions: recombinant PfPK6, Kinase-Glo ATP depletion luminescence
[7] = molecular target: Protein kinase 7 (PK7), Plasmodium falciparum 3D7 (PF3D7_0213400) (UniProt Q7YTF7); assay: inhibition of Plasmodium PK7 catalytic activity – biochemical, TCAMS antimalarial set, Kinase-Glo luminescence (AID 1159587); conditions: recombinant PfPK7, Kinase-Glo ATP depletion luminescence
[8] = molecular target: Calcium-dependent protein kinase 4 (Plasmodium falciparum (isolate 3D7)) (UniProt Q8IBS5); assay: PfCDPK4 kinase inhibitors, biochemical, TCAMS library (AID 1159588; cut-off not given, nearly all actives have IC50 up to about 0.91 µM); conditions: recombinant PfCDPK4, Kinase-Glo ATP depletion luminescence
Calcium-dependent protein kinase 4 (Plasmodium falciparum (isolate 3D7)), sequence (Q8IBS5 whole entry, looked up): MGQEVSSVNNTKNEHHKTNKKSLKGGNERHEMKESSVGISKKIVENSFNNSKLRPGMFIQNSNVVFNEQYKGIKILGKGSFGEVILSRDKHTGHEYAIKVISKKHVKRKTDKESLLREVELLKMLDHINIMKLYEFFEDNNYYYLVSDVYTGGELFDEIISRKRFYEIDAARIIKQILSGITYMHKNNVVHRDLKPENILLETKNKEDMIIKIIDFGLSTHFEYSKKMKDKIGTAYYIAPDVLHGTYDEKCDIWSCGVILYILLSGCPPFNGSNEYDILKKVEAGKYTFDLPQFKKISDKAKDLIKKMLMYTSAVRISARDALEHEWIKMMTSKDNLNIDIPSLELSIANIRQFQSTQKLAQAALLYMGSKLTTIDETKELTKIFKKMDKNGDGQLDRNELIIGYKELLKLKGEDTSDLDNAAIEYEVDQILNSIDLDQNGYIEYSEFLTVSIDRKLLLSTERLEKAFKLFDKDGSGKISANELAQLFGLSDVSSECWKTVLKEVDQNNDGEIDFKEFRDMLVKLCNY

Plasmodium falciparum protein kinase 6 (PK6, PF3D7_1337100), sequence (Q8IDW1 1-305): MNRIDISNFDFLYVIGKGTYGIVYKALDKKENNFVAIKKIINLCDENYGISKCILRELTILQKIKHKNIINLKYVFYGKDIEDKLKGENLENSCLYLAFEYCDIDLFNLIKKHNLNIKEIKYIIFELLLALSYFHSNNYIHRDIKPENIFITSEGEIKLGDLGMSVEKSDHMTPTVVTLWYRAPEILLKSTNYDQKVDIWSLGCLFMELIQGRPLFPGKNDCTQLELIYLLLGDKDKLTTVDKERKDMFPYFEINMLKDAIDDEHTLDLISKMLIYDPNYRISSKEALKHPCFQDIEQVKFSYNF
Protein kinase 7 (PK7), Plasmodium falciparum 3D7 (PF3D7_0213400), sequence (Q7YTF7 1-343): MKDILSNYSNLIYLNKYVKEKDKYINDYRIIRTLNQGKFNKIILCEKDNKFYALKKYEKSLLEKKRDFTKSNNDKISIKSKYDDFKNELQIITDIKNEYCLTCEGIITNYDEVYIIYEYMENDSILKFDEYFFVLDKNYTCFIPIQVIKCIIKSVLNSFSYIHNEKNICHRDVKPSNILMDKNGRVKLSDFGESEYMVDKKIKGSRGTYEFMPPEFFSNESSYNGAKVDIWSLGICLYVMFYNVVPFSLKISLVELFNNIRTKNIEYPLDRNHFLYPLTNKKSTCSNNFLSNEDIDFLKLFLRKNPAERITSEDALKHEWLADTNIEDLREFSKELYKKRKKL
Calcium-dependent protein kinase 1 (Plasmodium falciparum (isolate 3D7)), sequence (P62344 whole entry, looked up): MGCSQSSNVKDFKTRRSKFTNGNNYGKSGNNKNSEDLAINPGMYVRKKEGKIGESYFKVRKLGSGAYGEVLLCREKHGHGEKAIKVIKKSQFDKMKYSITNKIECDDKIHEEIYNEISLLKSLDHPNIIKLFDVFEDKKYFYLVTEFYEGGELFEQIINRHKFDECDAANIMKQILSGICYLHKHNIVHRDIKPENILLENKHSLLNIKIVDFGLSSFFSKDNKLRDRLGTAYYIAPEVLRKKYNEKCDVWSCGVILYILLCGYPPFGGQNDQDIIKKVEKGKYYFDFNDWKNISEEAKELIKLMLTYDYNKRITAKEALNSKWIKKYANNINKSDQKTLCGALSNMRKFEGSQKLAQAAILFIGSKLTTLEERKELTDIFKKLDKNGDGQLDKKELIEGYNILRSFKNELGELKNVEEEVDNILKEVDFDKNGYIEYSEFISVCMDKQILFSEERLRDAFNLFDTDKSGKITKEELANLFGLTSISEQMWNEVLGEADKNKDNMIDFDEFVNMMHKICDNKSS
L-lactate dehydrogenase (Plasmodium falciparum (isolate CDC / Honduras)), sequence (Q27743 whole entry, looked up): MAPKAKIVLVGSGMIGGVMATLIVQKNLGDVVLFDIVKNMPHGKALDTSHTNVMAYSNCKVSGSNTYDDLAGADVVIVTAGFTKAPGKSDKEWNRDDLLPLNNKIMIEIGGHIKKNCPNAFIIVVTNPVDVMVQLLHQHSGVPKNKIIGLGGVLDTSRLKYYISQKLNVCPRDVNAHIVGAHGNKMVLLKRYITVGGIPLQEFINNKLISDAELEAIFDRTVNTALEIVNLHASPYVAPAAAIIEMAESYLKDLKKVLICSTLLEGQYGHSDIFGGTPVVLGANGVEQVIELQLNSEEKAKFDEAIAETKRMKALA

CC(C)(C)CC(C)(C)c1ccc(O)c(CNC2CCCCC2)c1
active: growth inhibition [1] 99% | inhibition [2] 92% | growth inhibition [4] 98%
inactive: inhibition [3] 4% | outcome [5] | outcome [6] | outcome [7] | outcome [8]

C[C@]12CC3CC(Nc4nc(N5CCOCC5)nc5ccccc45)(C1)C[C@@](C)(C3)C2
active: growth inhibition [4] 95%
inactive: growth inhibition [1] 14% | inhibition [2] 31% | inhibition [3] -5% | outcome [5] | outcome [6] | outcome [7] | outcome [8]

O=C(NC1CCC(CCN2Cc3ccc(Br)cc3C2)CC1)c1cccc(-c2cccnc2)c1 (stereo unspecified)
active: growth inhibition [1] 73% | growth inhibition [4] 99%
inactive: inhibition [2] 14% | inhibition [3] 5% | outcome [5] | outcome [6] | outcome [7] | outcome [8]

COc1ccc2c(c1)ncn2-c1cc(OCc2ccncc2Br)c(C(N)=O)s1
active: growth inhibition [1] 50% | growth inhibition [4] 95%
inactive: inhibition [2] 14% | inhibition [3] -2% | outcome [5] | outcome [6] | outcome [7] | outcome [8]

CN(C)Cc1cccc(-c2ccc(NC(=O)c3ccc4c(=O)n(Cc5ccoc5)cnc4c3)cc2)c1
inactive: growth inhibition [1] 9% | inhibition [3] 3% | outcome [5] | outcome [6] | outcome [7] | outcome [8]
active: inhibition [2] 54% | growth inhibition [4] 98%

CC1(C)N=C(NC(=O)c2cc([N+](=O)[O-])cc([N+](=O)[O-])c2)N=C(N)N1OCc1cccc2ccccc12
active: inhibition [2] 66% | growth inhibition [4] 94%
inactive: growth inhibition [1] 20% | inhibition [3] -6% | outcome [5] | outcome [6] | outcome [7] | outcome [8]

CS(=O)(=O)c1cccc(-c2cnc(N)c3cc(-c4cccc(F)c4)ccc23)c1
active: growth inhibition [4] 97%
inactive: growth inhibition [1] 13% | inhibition [2] 45% | inhibition [3] 2% | outcome [5] | outcome [6] | outcome [7] | outcome [8]

COc1ccc2ncc(F)c(CCN3C[C@H](CNCc4ccc5c(n4)NC(=O)CS5)[C@H](O)C3)c2c1
inactive: growth inhibition [1] 34% | inhibition [2] -3% | inhibition [3] -3% | outcome [5] | outcome [6] | outcome [7] | outcome [8]
active: growth inhibition [4] 92%

CCNC[C@H]1CCCN1CCOc1ccc(-n2cnc3cc(-c4ccc(Cl)cc4)sc3c2=O)cc1OC
active: inhibition [2] 53% | growth inhibition [4] 97%
inactive: growth inhibition [1] 39% | inhibition [3] -11% | outcome [5] | outcome [6] | outcome [7] | outcome [8]

O=C(NCc1cccc(F)c1)Nc1ccc(-c2ccc(-c3nc4ccc(C(F)(F)F)cc4[nH]3)cc2)cc1
active: growth inhibition [4] 100%
inactive: growth inhibition [1] 24% | inhibition [2] 46% | inhibition [3] 0% | outcome [5] | outcome [6] | outcome [7] | outcome [8]

CC(=O)Nc1ncc(C(=O)Nc2cccc(-c3cccc(-c4nc5ccccc5[nH]4)c3)c2)s1
active: growth inhibition [4] 92%
inactive: growth inhibition [1] 38% | inhibition [2] 16% | inhibition [3] 0% | outcome [5] | outcome [6] | outcome [7] | outcome [8]

CCOC(=O)c1[nH]c(-c2cc(Cl)nc(Cl)c2)nc1NC(=S)NCCCN1CCOCC1
inactive: inhibition [2] 13% | inhibition [3] 3% | outcome [5] | outcome [6] | outcome [7] | outcome [8]
active: growth inhibition [1] 71% | growth inhibition [4] 89%

C/C=C/C=C/C1=NCCc2cc(OCCC)ccc21
active: growth inhibition [4] 87%
inactive: growth inhibition [1] 40% | inhibition [2] -1% | inhibition [3] -4% | outcome [5] | outcome [6] | outcome [7] | outcome [8]

COc1cc(CNCCCNc2nc3ccsc3c(=O)[nH]2)c2[nH]cc(Cl)c2c1
inactive: growth inhibition [1] -2% | inhibition [2] 29% | inhibition [3] 2% | outcome [5] | outcome [6] | outcome [7] | outcome [8]
active: growth inhibition [4] 96%

Cc1cc(N2CCCC2)nc(Nc2ccc(NC(=O)C(C)Oc3ccccc3)cc2)n1 (stereo unspecified)
inactive: inhibition [2] 42% | inhibition [3] -1% | outcome [5] | outcome [6] | outcome [7] | outcome [8]
active: growth inhibition [1] 58% | growth inhibition [4] 101%

COC(=O)c1ccc(OCC(O)CO)cc1O (stereo unspecified)
inactive: growth inhibition [1] 23% | inhibition [2] 4% | inhibition [3] 5% | outcome [5] | outcome [6] | outcome [7] | outcome [8]
active: growth inhibition [4] 101%

COc1ccc(-c2cnc(N)c(-c3nc4ccc(Br)cc4[nH]3)c2)cc1
active: growth inhibition [4] 100%
inactive: growth inhibition [1] 3% | inhibition [2] 42% | inhibition [3] 2% | outcome [5] | outcome [6] | outcome [7] | outcome [8]

O=C(NCc1ccccc1)O[C@@H]1CNCC[C@H]1c1ccc(C(O)Cc2ccccc2)cc1 (stereo partly specified)
inactive: growth inhibition [1] 5% | inhibition [2] 8% | inhibition [3] 4% | outcome [5] | outcome [6] | outcome [7] | outcome [8]
active: growth inhibition [4] 87%

COc1ccc(-c2ccc(NC(=O)c3ccc(Cl)cc3)cc2)cc1CN1CCNCC1
inactive: growth inhibition [1] 24% | inhibition [2] 14% | inhibition [3] 5% | outcome [5] | outcome [6] | outcome [7] | outcome [8]
active: growth inhibition [4] 99%

Cc1sc2nc(CSc3ccccc3)nc(N3CCN(CC(=O)N4CCCC4)CC3)c2c1C
active: growth inhibition [1] 69% | growth inhibition [4] 91%
inactive: inhibition [2] 19% | inhibition [3] 2% | outcome [5] | outcome [6] | outcome [7] | outcome [8]

Cc1ccccc1C1CCN(C2CCC(NC(=O)/C=C/c3ccc(F)c(F)c3)CC2)CC1 (stereo unspecified)
inactive: growth inhibition [1] 7% | inhibition [2] 34% | inhibition [3] -1% | outcome [5] | outcome [6] | outcome [7] | outcome [8]
active: growth inhibition [4] 93%

COc1ccc(C=NNc2cc(C)nc3ccccc23)c(OC)c1
active: growth inhibition [1] 94% | growth inhibition [4] 101%
inactive: inhibition [2] 24% | inhibition [3] -2% | outcome [5] | outcome [6] | outcome [7] | outcome [8]

NC1CCN(c2nc(NCCCc3ccc(O)cc3)nc(NCc3ccccc3-c3ccccc3)n2)CC1
inactive: growth inhibition [1] 45% | inhibition [2] 11% | inhibition [3] 4% | outcome [5] | outcome [6] | outcome [7] | outcome [8]
active: growth inhibition [4] 102%

Cc1ccccc1NC1=NC(=S)N(c2cccc(C(F)(F)F)c2)C12CCC(C(C)(C)C)CC2 (stereo unspecified)
active: growth inhibition [4] 95%
inactive: growth inhibition [1] 25% | inhibition [2] 9% | inhibition [3] 5% | outcome [5] | outcome [6] | outcome [7] | outcome [8]

O=C(Nc1ccc(Oc2ccccc2)cc1)N(CCN1CCCC1)Cc1ccc(-c2ccc(CN3CCNCC3)cc2)cc1
active: growth inhibition [1] 90% | growth inhibition [4] 88%
inactive: inhibition [2] 48% | inhibition [3] -2% | outcome [5] | outcome [6] | outcome [7] | outcome [8]

Fc1ccc(Nc2ccnc3cc(-c4ccc(CN5CCOCC5)o4)ccc23)c(Cl)c1
inactive: inhibition [2] 42% | inhibition [3] 5% | outcome [5] | outcome [6] | outcome [7] | outcome [8]
active: growth inhibition [1] 100% | growth inhibition [4] 101%

CC[C@H](C)CNC(=O)c1cccc(-c2ccc(CN3CCC(N4CCCC4)CC3)cc2)n1
inactive: inhibition [2] 41% | inhibition [3] -2% | outcome [5] | outcome [6] | outcome [7] | outcome [8]
active: growth inhibition [1] 82% | growth inhibition [4] 101%

N#Cc1ccc(N(CCOc2ccc(Cl)c(F)c2)Cc2ccccc2C(F)(F)F)cc1C(F)(F)F
active: growth inhibition [4] 101%
inactive: growth inhibition [1] 43% | inhibition [2] 17% | inhibition [3] -2% | outcome [5] | outcome [6] | outcome [7] | outcome [8]

N#Cc1ccc2c(c1)CCN(CCC1CCC(NC(=O)/C=C/c3ccc4[nH]ccc4c3)CC1)CC2 (stereo unspecified)
inactive: growth inhibition [1] 27% | inhibition [2] 2% | inhibition [3] 2% | outcome [5] | outcome [6] | outcome [7] | outcome [8]
active: growth inhibition [4] 93%

Cc1ccc(C)c(NC(=O)NC2CCN(c3ccnc(Nc4ccc(F)cc4)n3)C2)c1 (stereo unspecified)
active: growth inhibition [1] 74% | growth inhibition [4] 100%
inactive: inhibition [2] -2% | inhibition [3] -3% | outcome [5] | outcome [6] | outcome [7] | outcome [8]

c1ccc2c(c1)ncn2-c1ccnc(Nc2ccncc2)n1
inactive: inhibition [2] 0% | inhibition [3] -3% | outcome [5] | outcome [6] | outcome [7] | outcome [8]
active: growth inhibition [1] 80% | growth inhibition [4] 89%

Cc1cccc2c(C(=O)NC3CCN(Cc4ccccc4)CC3)cc(-c3cccnc3)nc12
active: growth inhibition [4] 81%
inactive: growth inhibition [1] 10% | inhibition [2] 12% | inhibition [3] -2% | outcome [5] | outcome [6] | outcome [7] | outcome [8]

Cc1cccc(Cl)c1Nc1nnc(-c2cccc(C(=O)NC[C@@H]3CC[C@H]4C[C@@H]3C4(C)C)c2)o1
inactive: inhibition [2] 2% | inhibition [3] -3% | outcome [5] | outcome [6] | outcome [7] | outcome [8]
active: growth inhibition [1] 69% | growth inhibition [4] 85%

CCNc1cc(C(=O)N[C@@H](Cc2ccccc2)[C@H](O)CNCc2cccc(-c3cncnc3)c2)cc(N2CCCC2=O)c1
inactive: inhibition [2] 5% | inhibition [3] 2% | outcome [5] | outcome [6] | outcome [7] | outcome [8]
active: growth inhibition [1] 96% | growth inhibition [4] 97%

CN(C)Cc1cccc(-c2cnc(N)c(-c3nc4ccc(S(C)(=O)=O)cc4[nH]3)c2)c1
active: growth inhibition [1] 61% | growth inhibition [4] 100%
inactive: inhibition [2] 27% | inhibition [3] -2% | outcome [5] | outcome [6] | outcome [7] | outcome [8]

O=C(Nc1cccnc1)c1ccc(-c2cc3ccncc3cc2OC2CCNCC2)s1
active: growth inhibition [4] 97%
inactive: growth inhibition [1] 12% | inhibition [2] -5% | inhibition [3] 1% | outcome [5] | outcome [6] | outcome [7] | outcome [8]

CCCC(C)Nc1nc(C)cc(N[C@@H](CC(C)C)C(=O)NCCc2ccccc2)n1 (stereo partly specified)
inactive: inhibition [2] 9% | inhibition [3] -2% | outcome [5] | outcome [6] | outcome [7] | outcome [8]
active: growth inhibition [1] 51% | growth inhibition [4] 96%

Source: PubChem BioAssay
